According to article PMC4336329 (PLoS ONE, 2015):
About 2,200 (0.71%) of roughly 310,000 compounds showed an effect of 50% or more. Effects have a minus sign here. Many of the other results were omitted from the sample, so strong results are more common in it than they were.

Molecular target: human ether-à-go-go-related gene (hERG) potassium channel (human, UniProt Q12809)
Test: primary screen, population patch clamp on CHO cells stably expressing hERG; higher = less effect of the substance

human ether-à-go-go-related gene (hERG) potassium channel, sequence (Q12809 whole entry, looked up): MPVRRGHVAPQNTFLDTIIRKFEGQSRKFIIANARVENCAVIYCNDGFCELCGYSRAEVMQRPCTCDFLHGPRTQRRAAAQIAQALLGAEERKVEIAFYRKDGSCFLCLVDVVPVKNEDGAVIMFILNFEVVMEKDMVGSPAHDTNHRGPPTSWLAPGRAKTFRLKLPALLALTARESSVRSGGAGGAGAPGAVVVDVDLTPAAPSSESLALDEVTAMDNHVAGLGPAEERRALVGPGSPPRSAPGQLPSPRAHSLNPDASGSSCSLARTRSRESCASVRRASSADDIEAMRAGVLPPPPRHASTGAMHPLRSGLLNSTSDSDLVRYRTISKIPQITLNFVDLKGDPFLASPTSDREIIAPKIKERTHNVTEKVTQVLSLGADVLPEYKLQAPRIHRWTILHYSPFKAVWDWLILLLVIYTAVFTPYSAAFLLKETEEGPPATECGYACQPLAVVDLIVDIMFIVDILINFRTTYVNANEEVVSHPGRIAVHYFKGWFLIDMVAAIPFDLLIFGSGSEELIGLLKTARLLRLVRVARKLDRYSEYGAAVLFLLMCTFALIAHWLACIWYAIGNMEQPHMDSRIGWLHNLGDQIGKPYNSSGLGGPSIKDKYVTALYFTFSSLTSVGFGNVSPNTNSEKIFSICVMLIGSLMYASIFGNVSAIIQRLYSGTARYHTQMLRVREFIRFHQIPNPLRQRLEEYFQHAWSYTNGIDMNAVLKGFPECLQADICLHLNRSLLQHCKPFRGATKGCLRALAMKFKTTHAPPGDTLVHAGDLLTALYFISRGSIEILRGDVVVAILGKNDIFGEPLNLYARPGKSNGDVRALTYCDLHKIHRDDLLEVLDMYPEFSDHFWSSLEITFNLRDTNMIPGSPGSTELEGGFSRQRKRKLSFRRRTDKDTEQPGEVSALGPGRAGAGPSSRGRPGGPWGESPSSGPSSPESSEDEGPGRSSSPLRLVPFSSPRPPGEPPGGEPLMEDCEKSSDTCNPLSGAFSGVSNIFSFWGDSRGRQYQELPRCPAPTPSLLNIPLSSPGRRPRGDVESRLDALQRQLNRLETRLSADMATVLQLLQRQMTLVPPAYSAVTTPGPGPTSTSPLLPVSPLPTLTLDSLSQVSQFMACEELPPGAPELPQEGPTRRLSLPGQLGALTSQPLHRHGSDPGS

First: CCCCNC(=O)/C(=C/c1ccccc1)NC(C)=O
Second: CC(C)C(NC(=S)NCc1ccccc1)C(=O)O (stereo not drawn)
The “hERG current change (%, negative = inhibition) at 1uM” value of the first is lower: 1.06% for the first, 12.7% for the second.

Going from O=C(CCCCCn1c(SCc2ccncc2)nc2ccccc2c1=O)NCc1ccco1 to Cc1ccc(CSc2nc3ccccc3c(=O)n2CCCC(=O)NCc2ccco2)cc1, the “hERG current change (%, negative = inhibition) at 1uM” value rises from -88.4% to 1.62%.

Going from O=C(CSc1nc2c(sc3ccccc32)c(=O)n1CCO)NCc1ccco1 to CCCCn1c(SCC(=O)NCc2ccco2)nc2c(sc3ccccc32)c1=O, the “hERG current change (%, negative = inhibition) at 1uM” value falls from -1% to -4.7%.

Going from O=C(CSc1nc2ccccc2c(=O)n1CCCO)NCc1ccccc1 to COCCCn1c(SCC(=O)NCc2ccccc2)nc2ccccc2c1=O, the “hERG current change (%, negative = inhibition) at 1uM” value falls from -4.26% to -8.03%.

Compared with CCN(CC)CCn1c(SCC(=O)NCc2ccco2)nc2c(sc3ccccc32)c1=O, CCOCCCn1c(SCC(=O)NCc2ccco2)nc2c(sc3ccccc32)c1=O is higher in “hERG current change (%, negative = inhibition) at 1uM” value: -50.4% for the first, 3.64% for the second.

Going from O=C(CSc1nc2c(sc3ccccc32)c(=O)n1CCCN1CCOCC1)NCC1CCCO1 (stereo not drawn) to O=C(CSc1nc2c(sc3ccccc32)c(=O)n1CCCN1CCCC1)NCC1CCCO1 (stereo not drawn), the “hERG current change (%, negative = inhibition) at 1uM” value falls from 2.38% to -19.8%.

Compared with Cc1ccc(CNC(=O)CSc2nc3ccccc3c(=O)n2CCCO)cc1, Cc1ccc(CNC(=O)CSc2nc3c(sc4ccccc43)c(=O)n2CCCN2CCCC2)cc1 is lower in “hERG current change (%, negative = inhibition) at 1uM” value: -51.3% for the first, -57.9% for the second.

Going from O=C(CCCCCn1c(SCC(=O)c2ccccc2)nc2ccccc2c1=O)NCc1ccco1 to O=C(CSc1nc2c(sc3ccccc32)c(=O)n1CCc1ccccc1)NCc1ccco1, the “hERG current change (%, negative = inhibition) at 1uM” value falls from 14.7% to 2.54%.

First: COc1cccc(NC(=O)CSc2nc3c(sc4ccccc43)c(=O)n2CCCN2CCCC2)c1
Second: COc1ccc(NC(=O)CSc2nc3c(sc4ccccc43)c(=O)n2CCCN2CCCC2)cc1
The “hERG current change (%, negative = inhibition) at 1uM” value of the first is lower: -3.14% for the first, -1.35% for the second.

Going from O=C(CN1C(=O)/C(=C/c2ccccc2F)Sc2ccccc21)N1CCN(c2ccccn2)CC1 to Cc1[nH]n(-c2ccc([N+](=O)[O-])cc2)c(=O)c1C=NCCN1CCN(C(=O)c2ccccc2F)CC1, the “hERG current change (%, negative = inhibition) at 1uM” value falls from 12.8% to -34.2%.

Compared with CC(=O)Nc1cccc(C(=O)OCC(=O)NC(C)c2ccc(F)cc2)c1 (stereo not drawn), CC(=O)Nc1ccc2c(c1)N(C(=O)CN(C)C)c1ccccc1CC2 is lower in “hERG current change (%, negative = inhibition) at 1uM” value: 16.1% for the first, 9.16% for the second.

First: Cc1cc(Oc2ccc(-c3ccccc3)cc2)nc(N2CCOCC2)n1
Second: O=C(Nc1nc(-c2ccccc2)cs1)c1ccc(N2CCOCC2)c([N+](=O)[O-])c1
The “hERG current change (%, negative = inhibition) at 1uM” value of the first is lower: 2.61% for the first, 31.6% for the second.

Compared with COc1ccc(N2CCC(CNC(=S)Nc3cccc(OC)c3)C2)cc1 (stereo not drawn), COc1ccc(CN2CCN(CCCc3ccccc3)C(CCO)C2)c(OC)c1 (stereo not drawn) is lower in “hERG current change (%, negative = inhibition) at 1uM” value: 8.46% for the first, -39.7% for the second.

Compared with Cc1ccc(-n2c(SCC(=O)NC3CCCCC3)nc3c(c2=O)SCC3)cc1, Cc1ccc2nc(SCC(=O)N3CCCCC3)nc(=O)n2c1 is higher in “hERG current change (%, negative = inhibition) at 1uM” value: 9.81% for the first, 12.4% for the second.

Compared with COc1ccc(C(=O)N=C2SC3CS(=O)(=O)CC3N2Cc2ccc(OC)c(OC)c2)cc1 (stereo not drawn), COc1ccc(CN2CCN(c3cccc(C)c3C)CC2)cc1OC is lower in “hERG current change (%, negative = inhibition) at 1uM” value: 10.7% for the first, -61.1% for the second.

Going from CCOc1ccc(Nc2ncnc3c2cnn3Cc2ccccc2)cc1 to COc1ccc(CN2CCN(Cc3ccccc3)CC2)c(OC)c1, the “hERG current change (%, negative = inhibition) at 1uM” value falls from 8.72% to -43.8%.

Compared with C=CCOc1cccc(C2/C(=C(/O)c3ccc(F)cc3)C(=O)C(=O)N2CCN2CCOCC2)c1 (stereo not drawn), Cc1[nH]n(-c2ccc([N+](=O)[O-])cc2)c(=O)c1C=NCCN1CCN(C(=O)c2ccc(F)cc2)CC1 is lower in “hERG current change (%, negative = inhibition) at 1uM” value: 12.9% for the first, -81.7% for the second.

Going from O=[N+]([O-])c1cc(C(F)(F)F)cc([N+](=O)[O-])c1NN=C1CCCCC1 to Cc1[nH]n(-c2ccc([N+](=O)[O-])cc2)c(=O)c1C=NCC1CCCO1 (stereo not drawn), the “hERG current change (%, negative = inhibition) at 1uM” value falls from 9.66% to 7.67%.

Going from CC(=O)N1CCN(Cc2nc3cc(NC(=O)Nc4ccccc4)ccc3n2C)CC1 to COc1ccc(CN2CCN(Cc3ccccc3F)CC2)c(OC)c1.O=C(O)C(=O)O, the “hERG current change (%, negative = inhibition) at 1uM” value falls from 15.5% to -36%.

Compared with CC(C)CN(C(=O)COC(=O)C12CC3CC(CC(O)(C3)C1)C2)C1CCS(=O)(=O)C1 (stereo not drawn), C[C@H](CCC(=O)O)[C@H]1CC[C@H]2[C@@H]3CC[C@@H]4C[C@H](O)CC[C@]4(C)[C@H]3CC[C@]12C is lower in “hERG current change (%, negative = inhibition) at 1uM” value: 18.7% for the first, 15.8% for the second.

Compared with CSCCC(/C(O)=C(\C#N)c1nc2ccccc2[nH]1)N1C(=O)c2ccccc2C1=O (stereo not drawn), Cc1cc(C(=O)CN2C(=O)c3ccccc3C2=O)c(C)n1Cc1cccs1 is higher in “hERG current change (%, negative = inhibition) at 1uM” value: 5.68% for the first, 9.88% for the second.

Going from CC(C)C(=O)Nc1ccc(C(=O)NNC(=O)NC2CCCCC2)cc1 to C=CCNC(=O)CSc1nnc(C(CC)N(C)C)n1C1CCCCC1 (stereo not drawn), the “hERG current change (%, negative = inhibition) at 1uM” value falls from 21.9% to 8.12%.

Compared with O=C(CSc1nc2c(sc3ccccc32)c(=O)n1CCCN1CCCC1)NCc1ccco1, O=C(CSc1nc2c(sc3ccccc32)c(=O)n1CCCN1CCCC1)NCc1ccccc1 is higher in “hERG current change (%, negative = inhibition) at 1uM” value: -70.1% for the first, -67.9% for the second.

First: CCCc1cc(C(=O)NCCc2ccccc2)no1
Second: CCc1ccc(CN(C)C(=O)c2cc(COc3cccc(C(F)(F)F)c3)on2)nc1
The “hERG current change (%, negative = inhibition) at 1uM” value of the first is lower: -4.85% for the first, 6.84% for the second.

Compared with CC1(C(=O)NCCc2c[nH]c3ccccc23)C=CC2(CCCCC2)N1C(=O)c1ccccc1 (stereo not drawn), Cc1[nH]n(-c2ccc([N+](=O)[O-])cc2)c(=O)c1C=NCCN1CCN(C(=O)c2ccccc2)CC1 is lower in “hERG current change (%, negative = inhibition) at 1uM” value: 2.59% for the first, -77% for the second.

Going from O=C(/C=C/c1ccc(Cl)cc1)NCc1ccncc1 to CC(C(=O)N1CCc2ccccc21)N1CCN(Cc2ccc(Cl)cc2)CC1 (stereo not drawn), the “hERG current change (%, negative = inhibition) at 1uM” value falls from 9.09% to -30.9%.

Going from COc1ccccc1-n1c([S-])c(C(=O)Nc2ccccc2C(F)(F)F)[n+]2ccc(C(=O)NCCO)cc12 to CN(c1ccc(C(=O)NCCSCc2ccc(Cl)cc2)cc1)S(=O)(=O)c1ccccc1, the “hERG current change (%, negative = inhibition) at 1uM” value rises from 12.9% to 14.1%.

Compared with Nc1ncnc(Nc2c(F)cccc2F)n1, N#CNC(N)=Nc1cccc(Cl)c1 is higher in “hERG current change (%, negative = inhibition) at 1uM” value: 7.67% for the first, 16.4% for the second.

First: CCOCCCNc1nc2c(C)cccn2c(=O)c1/C=C1\SC(=S)N(C(C)CC)C1=O (stereo not drawn)
Second: COc1ccc(CCN=Cc2c(C)[nH]n(-c3ccc([N+](=O)[O-])cc3)c2=O)cc1OC
The “hERG current change (%, negative = inhibition) at 1uM” value of the first is higher: 10.1% for the first, 7% for the second.

Compared with C=CCNC(=S)N1CCN(CCN=Cc2c(C)[nH]n(-c3ccc([N+](=O)[O-])cc3)c2=O)CC1, Cc1[nH]n(-c2ccc([N+](=O)[O-])cc2)c(=O)c1C=NCCN1CCN(C(=O)C(C)C)CC1 is higher in “hERG current change (%, negative = inhibition) at 1uM” value: -27.3% for the first, -19.5% for the second.

Compared with Cc1[nH]n(-c2ccc([N+](=O)[O-])cc2)c(=O)c1C=NCCN1CCN(C(=O)c2ccc(Br)cc2)CC1, Cc1[nH]n(-c2ccc([N+](=O)[O-])cc2)c(=O)c1C=NCCN1CCN(C(=O)c2cccc(F)c2)CC1 is lower in “hERG current change (%, negative = inhibition) at 1uM” value: -77.4% for the first, -78% for the second.

Compared with O=c1c(C=NCCN2CCNCC2)c(-c2ccccc2)[nH]n1-c1ccc([N+](=O)[O-])cc1, COc1ccc(-c2[nH]n(-c3ccc([N+](=O)[O-])cc3)c(=O)c2C=NCCN2CCNCC2)cc1 is higher in “hERG current change (%, negative = inhibition) at 1uM” value: -31% for the first, 2.86% for the second.

Going from Cc1[nH]n(-c2ccc([N+](=O)[O-])cc2)c(=O)c1C=NCCc1ccc(S(N)(=O)=O)cc1 to C#CCN(N(C)c1ncc(C(F)(F)F)cc1Cl)S(=O)(=O)c1ccc2ccccc2c1, the “hERG current change (%, negative = inhibition) at 1uM” value rises from 13.6% to 14.3%.

Going from O=C(N/N=C/c1cn(-c2ccccc2)nc1-c1cccnc1)c1cccnc1 to CC(C(=O)N1CCc2ccccc21)N1CCN(Cc2ccccc2)CC1 (stereo not drawn), the “hERG current change (%, negative = inhibition) at 1uM” value rises from -26.3% to 4.18%.

First: Cc1cc(C)cc(NC(=O)CCN2CCOCC2)c1
Second: COc1cc(CN2CCN(c3cccc(C)c3C)CC2)cc(Br)c1O
The “hERG current change (%, negative = inhibition) at 1uM” value of the first is higher: 7.44% for the first, 1.25% for the second.

First: Cc1ccc(NC(=S)c2nc3ccccc3[nH]2)c(C)c1
Second: COc1ccc(CN2CCN(c3ccccc3F)CC2)cc1O
The “hERG current change (%, negative = inhibition) at 1uM” value of the first is higher: 14.6% for the first, -51.2% for the second.

Going from CC(C)Cn1c(-c2ccc(F)cc2)n[nH]c1=S to COc1ccc(CN2CCN(c3ccccc3F)CC2)c(OC)c1, the “hERG current change (%, negative = inhibition) at 1uM” value falls from 11.6% to -57.8%.

First: COc1ccc(CN2CCN(C(C)C(=O)N3CCc4ccccc43)CC2)cc1OC (stereo not drawn)
Second: COc1ccc(CN2CCC(C(=O)N3CCN(c4ccccc4F)CC3)CC2)cc1OC
The “hERG current change (%, negative = inhibition) at 1uM” value of the first is lower: -52.3% for the first, 3.9% for the second.

First: COc1ccc(CN2CCN(CCCc3ccccc3)CC2)c(OC)c1
Second: COc1ccc(CN2CCN(c3ccccn3)CC2)c(OC)c1
The “hERG current change (%, negative = inhibition) at 1uM” value of the first is lower: -64.9% for the first, -52% for the second.

First: COc1cc(CN2CCN(c3ccccc3F)CC2)cc(OC)c1O
Second: COc1cc(CN2CCN(c3cccc(C)c3C)CC2)cc(OC)c1O
The “hERG current change (%, negative = inhibition) at 1uM” value of the first is higher: 2.78% for the first, -20.4% for the second.

Going from COc1ccc(CN2CCN(c3ccccc3OC)CC2)c(OC)c1.O=C(O)C(=O)O to COc1ccc(CN2CCN(c3ccccn3)CC2)c(OC)c1C.O=C(O)C(=O)O, the “hERG current change (%, negative = inhibition) at 1uM” value rises from -47.7% to 5.42%.

Compared with C(=N\n1cnnc1)/c1cccs1, COc1ccc(-c2[nH]ncc2CN2CCN(c3ccccn3)CC2)c(OC)c1 is lower in “hERG current change (%, negative = inhibition) at 1uM” value: 5.5% for the first, 2.51% for the second.
